From PubChem BioAssay (NCI)
Compounds without any hit were thinned out: in the full panel of roughly 83,000, 20% have a hit.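 Negative percent growth values reflect cell death: -40 means 40% of the cells present at the start died, and -100 means all died.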 The source made the active and inactive calls. How the source made its calls: active means growth percent below 10; inactive means the rest.

Columns and labels:
Assay in all cases: NCI-60 one-dose screen, 48 h (100 = growth as untreated, 0 = no growth, -100 = all killed)
Settings in all cases: 10 µM
HOP-92 NSCLC = system: HOP-92 NSCLC
COLO 205 colon = system: COLO 205 colon
RXF 393 renal = system: RXF 393 renal
SNB-75 CNS = system: SNB-75 CNS
SK-MEL-5 melanoma = system: SK-MEL-5 melanoma
SK-MEL-2 melanoma = system: SK-MEL-2 melanoma
CCRF-CEM leukemia = system: CCRF-CEM leukemia
OVCAR-4 ovarian = system: OVCAR-4 ovarian
SK-OV-3 ovarian = system: SK-OV-3 ovarian
IGROV1 ovarian = system: IGROV1 ovarian
T-47D breast = system: T-47D breast
MCF7 breast = system: MCF7 breast
HCT-116 colon = system: HCT-116 colon
HCC-2998 colon = system: HCC-2998 colon
KM12 colon = system: KM12 colon
UACC-62 melanoma = system: UACC-62 melanoma
NCI/ADR-RES ovarian = system: NCI/ADR-RES ovarian
SN12C renal = system: SN12C renal

Measured: growth

COc1ccc(Cc2nn(CC(=O)N/N=C/c3ccc([N+](=O)[O-])cc3)c(=O)c3c(C)noc23)cc1
active: OVCAR-4 ovarian 1.77%
inactive: HOP-92 NSCLC 91.6% | COLO 205 colon 82.9% | RXF 393 renal 55.5% | SNB-75 CNS 99.8% | SK-MEL-5 melanoma 92.8% | SK-MEL-2 melanoma 99.1% | CCRF-CEM leukemia 69.5% | SK-OV-3 ovarian 103% | IGROV1 ovarian 82.9% | T-47D breast 73.5% | MCF7 breast 55% | HCT-116 colon 27% | HCC-2998 colon 105% | KM12 colon 79.7%

COc1cc(C2CC(c3ccccc3)=Nc3c(N)nc(N)nc3N2)ccc1Oc1nc(NCCO)nc(N2CCOCC2)n1 (centres undefined)
inactive: HOP-92 NSCLC 86.3% | COLO 205 colon 112% | RXF 393 renal 95.7% | SNB-75 CNS 84.3% | SK-MEL-5 melanoma 98.7% | UACC-62 melanoma 97.1% | SK-MEL-2 melanoma 99.7% | CCRF-CEM leukemia 92.4% | OVCAR-4 ovarian 105% | IGROV1 ovarian 93% | NCI/ADR-RES ovarian 109% | T-47D breast 90% | MCF7 breast 83% | HCT-116 colon 105% | HCC-2998 colon 115% | KM12 colon 102%

COc1cc2oc(-c3cccc(C(=O)Nc4ccc(Cl)cc4)c3)cc(=O)c2c(OCCNC(=O)[C@@H](N)CO)c1OC
inactive: RXF 393 renal 41.5% | SK-MEL-2 melanoma 78.5% | OVCAR-4 ovarian 86.7% | IGROV1 ovarian 57.9% | NCI/ADR-RES ovarian 102% | T-47D breast 31.3% | HCT-116 colon 23.6% | HCC-2998 colon 20.5% | KM12 colon 35.2%
active: HOP-92 NSCLC -2.3% | SK-MEL-5 melanoma -81.9% | CCRF-CEM leukemia -37.9% | MCF7 breast -51.8%

Fc1ccc(-c2csc(Nc3cccc(Nc4nc(-c5ccc(F)cc5)cs4)c3)n2)cc1
inactive: HOP-92 NSCLC 39.2% | RXF 393 renal 75.5% | SNB-75 CNS 95.2% | SK-MEL-5 melanoma 61.2% | SK-MEL-2 melanoma 34.7% | SN12C renal 47.2% | CCRF-CEM leukemia 59.1% | OVCAR-4 ovarian 55.7% | SK-OV-3 ovarian 86.8% | IGROV1 ovarian 41.8% | MCF7 breast 24.7% | HCT-116 colon 57.7% | HCC-2998 colon 35.2% | KM12 colon 37.6%
active: T-47D breast 7.43%
